Among the data in PubChem BioAssay are composite z-score and z-score values, retold here.

A short description of assay [1]: anti-His antibody binders, primary screen, artefact control for SMM control protein annotation, biochemical, small-molecule microarray, 635 nm fluorescence (AID 1128).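 Also: score merges feature fluorescence with signal-to-noise for each printed compound spot.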 The settings on record: anti-His Alexa647 antibody binding, higher = more signal.
Assay [2] has as its system Human papillomavirus type 1a E7 protein (residues 1-88). Briefly: HPV1a E7 small-molecule binders, primary screen, biochemical, small-molecule microarray, residues 1-88, 635 nm (AID 1129). The settings on record: small-molecule microarray binding, fluorescence 635 nm; higher = more signal.
The target of assay [3] is Focal adhesion kinase 1 (Homo sapiens) (UniProt Q05397). The assay can be described thus: small-molecule microarray binders of FAK, primary screen, biochemical, 635/667 nm fluorescence, BSA, DTT (AID 1130).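 Also: composite of spot emission at 667 nm and signal to noise over triplicate slides.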 The settings on record: PTK2 binding, 635 nm fluorescence, higher = more signal.
Assay [4] relates to Fibrinogen (Alexa647-labelled). Briefly: fibrinogen binders on compound microarrays, profiling panel, artefact control for SMM control-protein annotation, biochemical, small-molecule microarray, 635/667 nm fluorescence (AID 1131).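 Also: z-score merges 667 nm fluorescence with per-spot signal-to-noise over triplicate slides.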 The settings on record: fibrinogen-A647 binding fluorescence, higher = more signal.
The target in assay [5] is Follistatin (Homo sapiens) (UniProt P19883). The assay can be described thus: follistatin binders on small-molecule microarrays, primary screen, biochemical, small-molecule microarray, 635/667 nm fluorescence (AID 1132). The settings on record: FST binding, 635 nm fluorescence, higher = more signal.
Assay [6] has as its target Fibroblast growth factor 2 (Homo sapiens) (UniProt P09038). The assay can be described thus: FGF2 binders on small-molecule microarrays, primary screen, biochemical, small-molecule microarray, 635/667 nm fluorescence (AID 1133). Particulars: small-molecule microarray binding, FGF2, fluorescence 635/667; higher = more signal.
A short description of assay [7]: mitochondrial membrane potential change in A549 cells, profiling panel, cell-based, JC-1 fluorescence, basal, 24 h, 100 nL (AID 1138).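 Also: A549 lung adenocarcinoma cells under basal conditions with no added stimulus; test concentration not given here.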 Particulars: higher = more signal.
Assay [8] has as its system Lefty1. The assay can be described thus: Lefty1 binders on small-molecule microarrays, primary screen, biochemical, small-molecule microarray, 635/667 nm fluorescence (AID 1139). Particulars: small-molecule microarray binding, fluorescence 635/667; higher = more signal.
Assay [9] has as its system wheat germ agglutinin (Triticum aestivum), Alexa647-labelled. The assay can be described thus: wheat germ agglutinin binders on compound microarrays, profiling panel, artefact control for SMM control-protein annotation, biochemical, small-molecule microarray, 635/667 nm fluorescence (AID 1140).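 Also: score merges 667 nm feature emission with signal to noise over triplicate slides.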 Particulars: WGA-A647 binding, 635 nm fluorescence, higher = more signal.
The target in assay [10] is Luciferin 4-monooxygenase (Photinus pyralis) (UniProt P08659). Briefly: firefly luciferase enzyme inhibitors, primary screen, biochemical, luminescence, purified enzyme, 2006 set (AID 1141).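 Also: cell-free assay with purified firefly luciferase at 100 ng per well in PBS; test concentration not given here.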 Particulars: SteadyGlo luminescence, 30 min, higher = more signal, called active from +8 up or from −8 down.

Activity calls are given as the source filed them.

Focal adhesion kinase 1 (Homo sapiens), sequence (Q05397 whole entry, looked up): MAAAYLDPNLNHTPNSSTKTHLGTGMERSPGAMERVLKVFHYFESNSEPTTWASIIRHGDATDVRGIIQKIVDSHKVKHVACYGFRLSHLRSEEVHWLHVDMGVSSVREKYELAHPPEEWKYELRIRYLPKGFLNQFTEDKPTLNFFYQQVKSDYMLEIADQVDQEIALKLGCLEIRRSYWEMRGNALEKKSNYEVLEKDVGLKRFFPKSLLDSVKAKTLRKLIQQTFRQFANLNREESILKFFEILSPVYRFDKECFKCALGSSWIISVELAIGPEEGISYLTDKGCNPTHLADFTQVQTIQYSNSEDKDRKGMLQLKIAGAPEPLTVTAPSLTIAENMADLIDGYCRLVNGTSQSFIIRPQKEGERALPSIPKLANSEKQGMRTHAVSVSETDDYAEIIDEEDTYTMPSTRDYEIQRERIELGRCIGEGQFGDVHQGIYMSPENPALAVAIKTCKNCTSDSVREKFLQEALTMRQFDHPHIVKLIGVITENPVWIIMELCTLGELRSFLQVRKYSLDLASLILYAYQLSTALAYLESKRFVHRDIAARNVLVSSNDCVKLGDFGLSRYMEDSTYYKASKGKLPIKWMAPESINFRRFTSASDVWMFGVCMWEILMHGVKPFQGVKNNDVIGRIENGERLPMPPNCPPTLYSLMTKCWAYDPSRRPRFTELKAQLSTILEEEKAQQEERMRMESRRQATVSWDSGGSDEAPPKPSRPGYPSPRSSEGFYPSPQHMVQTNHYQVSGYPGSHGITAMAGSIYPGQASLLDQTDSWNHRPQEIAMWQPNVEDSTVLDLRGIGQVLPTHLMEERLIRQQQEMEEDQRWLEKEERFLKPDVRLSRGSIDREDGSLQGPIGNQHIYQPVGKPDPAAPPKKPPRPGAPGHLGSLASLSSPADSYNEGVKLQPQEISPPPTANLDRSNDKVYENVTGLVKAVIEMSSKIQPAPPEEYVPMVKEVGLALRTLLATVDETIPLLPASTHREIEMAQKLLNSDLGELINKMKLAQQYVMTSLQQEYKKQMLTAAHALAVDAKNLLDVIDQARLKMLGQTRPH
Fibroblast growth factor 2 (Homo sapiens), sequence (P09038 whole entry, looked up): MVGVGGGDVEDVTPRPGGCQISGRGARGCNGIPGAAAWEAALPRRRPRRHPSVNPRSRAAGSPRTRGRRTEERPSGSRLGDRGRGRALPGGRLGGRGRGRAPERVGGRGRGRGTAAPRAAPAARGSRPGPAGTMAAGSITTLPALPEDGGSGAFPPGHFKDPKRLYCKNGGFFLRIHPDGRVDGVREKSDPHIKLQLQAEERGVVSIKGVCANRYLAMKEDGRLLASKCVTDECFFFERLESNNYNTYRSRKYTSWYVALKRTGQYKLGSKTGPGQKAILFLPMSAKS
Follistatin (Homo sapiens), sequence (P19883 whole entry, looked up): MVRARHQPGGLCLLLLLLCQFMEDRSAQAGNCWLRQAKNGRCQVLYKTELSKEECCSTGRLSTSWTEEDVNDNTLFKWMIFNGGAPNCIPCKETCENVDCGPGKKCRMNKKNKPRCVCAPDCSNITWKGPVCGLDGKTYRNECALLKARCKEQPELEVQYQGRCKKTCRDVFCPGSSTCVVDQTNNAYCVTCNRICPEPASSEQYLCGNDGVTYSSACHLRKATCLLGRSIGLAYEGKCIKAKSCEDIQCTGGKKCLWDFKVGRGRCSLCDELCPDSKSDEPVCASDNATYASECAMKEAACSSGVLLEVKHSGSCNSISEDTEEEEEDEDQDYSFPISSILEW
Luciferin 4-monooxygenase (Photinus pyralis), sequence (P08659 whole entry, looked up): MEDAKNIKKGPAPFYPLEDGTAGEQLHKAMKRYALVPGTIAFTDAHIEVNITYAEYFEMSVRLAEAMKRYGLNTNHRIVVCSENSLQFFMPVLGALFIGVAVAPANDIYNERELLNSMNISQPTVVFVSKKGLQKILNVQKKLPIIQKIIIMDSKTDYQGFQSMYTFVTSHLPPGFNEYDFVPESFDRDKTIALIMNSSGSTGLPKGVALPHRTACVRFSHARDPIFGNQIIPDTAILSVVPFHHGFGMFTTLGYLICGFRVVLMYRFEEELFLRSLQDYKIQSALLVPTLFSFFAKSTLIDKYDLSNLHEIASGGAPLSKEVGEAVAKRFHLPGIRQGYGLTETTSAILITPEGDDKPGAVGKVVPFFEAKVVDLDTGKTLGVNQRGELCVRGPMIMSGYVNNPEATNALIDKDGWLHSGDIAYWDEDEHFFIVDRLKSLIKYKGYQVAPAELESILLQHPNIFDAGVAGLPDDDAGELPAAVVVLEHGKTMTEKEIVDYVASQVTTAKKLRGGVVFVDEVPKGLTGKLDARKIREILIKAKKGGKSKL

In the case of `COc1ccc(CCNC(=O)[C@@]2(c3ccc([N+](=O)[O-])cc3)CC(=O)N(C3CCCCC3)[C@@H]2c2ccc(CO)cc2I)cc1`, the composite z-score in assay [1] is 0.312; in assay [2], 1.19; in assay [3], 0.338; in [4], -0.0396; in assay [5], 1.04; in [6], 1.24. Also, the composite z-score stood at 0.0241 in [8] and 0.402 in assay [9]. For the same molecule, the z-score in assay [7] was 3.1; in assay [10] it was -1.28 (inactive).
`Cc1ccc(S[C@]2(C(=O)NC3CC3)CC(=O)N(C3Cc4ccccc4C3)[C@@H]2c2ccc(CO)cc2I)cc1`: the composite z-score in assay [1] is 0.447; in [2], 0.275; in assay [3] it was -0.3; in [4] it was 0.484; in [5], 0.0932; in assay [6] it was -0.115. The composite z-score in assay [8] is -1.32; in assay [9], -0.409. In addition, the z-score is 1.57 in assay [7] and -1.28 (inactive) in [10].
For `CC1CC/C=C\[C@H]2OC34C=CCN(C(C)C)C(=O)[C@H]3N(C(C)CO)C(=O)[C@@H]4C2C(=O)O1` (stereo not given in full), the composite z-score in [1] was -0.112; in assay [2], -0.504; in assay [3], -0.205; in [4], -1.22; in assay [5], 0.305; in [6] it was -0.455. The composite z-score stood at 0.572 in [8] and 0.748 in assay [9]. Also, the results for the z-score in [7] and in assay [10] were 0.501 and -0.316 (inactive), respectively.
`CC[C@@H](O[Si](C#C[Si](C(C)C)(C(C)C)C(C)C)(C(C)C)C(C)C)c1cn([C@H](CO)Cc2ccccc2)nn1`: the composite z-score in [1] was 0.0554; in assay [2], 0.339; in assay [3] it was 0.324; in [4], 0.412; in [5], 0.448; in [6] it was 0.729. Further, the figures for the composite z-score in [8] and in assay [9] were 1.21 and 0.884, respectively. Besides, the z-score is -0.208 in [7] and 0.635 (inactive) in assay [10].
Consider `CC(C)C[C@@H]1NC(=O)[C@H]2C[C@@H](C(=O)O)[C@@H](c3cccc(OCCO)c3)N2C1=O`, for which the composite z-score stood at 1.49 in assay [1]; 0.0559 in [2]; 0.119 in assay [3]; 0.267 in [4]; 1.3 in [5]; 1.66 in [6]. Besides, the composite z-score in assay [8] is 0.797; in assay [9], 0.325. Also, the results for the z-score in assay [7] and in assay [10] were 0.951 and -1.07 (inactive), respectively.
`C=C(CCCC)/C(=C/C[C@@H](OC(C)=O)c1ccc(OCCO)cc1)c1cc(C(=O)OC)ccc1OC`: the composite z-score was -0.435 in assay [1]; 0.858 in [2]; 0.304 in [3]; -0.156 in [4]; 0.335 in [5]; -0.0009 in assay [6]. For the same molecule, the results for the composite z-score in assay [8] and in assay [9] were 0.548 and 0.94, respectively. In addition, the figures for the z-score in [7] and in assay [10] were 1.85 and -1.07 (inactive), respectively.
As for `Cc1ccc(S[C@]2(C(=O)NC(C)C)CC(=O)N(Cc3ccccc3)[C@@H]2c2ccc(CO)cc2)cc1`, the composite z-score in assay [1] is 0.0893; in [2], -0.161; in assay [3] it was 0.274; in assay [4], -1.36; in assay [5], -1.15; in [6] it was -1.36. Besides, the composite z-score in assay [8] was -1.06; in assay [9], 0.704. Also, the z-score in assay [7] is 0.649; in assay [10], 0.262 (inactive).
In the case of `C=C(CCCC)C(=O)CC[C@H](OC(=O)c1ccccc1-c1ccccc1C(=O)O)c1cccc(OCCO)c1`, the composite z-score in assay [1] was -0.413; in [2], -0.298; in [3], -0.194; in assay [4], -0.435; in assay [5] it was -0.0662; in assay [6] it was 0.591. Also, the composite z-score in assay [8] is 0.191; in assay [9], -0.373. Further, the z-score in [7] was 0.15; in [10], -0.755 (inactive).
For `COC(=O)[C@]1(Cc2ccccc2N=[N+]=[N-])N=C(c2ccc(OCCCO)cc2)O[C@@H]1c1ccccc1CN=[N+]=[N-]`, the composite z-score turned out to be 0.335 in [1]; 1.12 in assay [2]; 2.02 in assay [3]; 0.206 in assay [4]; 1.07 in assay [5]; 1.38 in assay [6]. Also, the composite z-score turned out to be 0.182 in assay [8] and 0.0031 in assay [9]. Besides, the z-score in assay [7] is -0.199; in assay [10], -0.232 (inactive).
In the case of `COC(=O)[C@@]1(Cc2ccc(F)cc2)[C@H]2c3cc(C(=O)N4CCCC4)n(CCSCCO)c3C[C@H]2CN1C(=O)c1ccccc1`, the composite z-score in [1] was 0.163; in [2], 0.767; in [3] it was 1.11; in [4] it was 0.982; in assay [5], -0.16; in assay [6] it was -0.79. Besides, the results for the composite z-score in assay [8] and in [9] were -0.973 and 0.679, respectively. The z-score in assay [7] was 0.281; in assay [10], 0.5 (inactive).
Regarding `C[C@]1(C(=O)O)c2ccccc2C(=O)N(Cc2cc(C(F)(F)F)cc(C(F)(F)F)c2)[C@H]1c1ccc(CO)cc1`, the composite z-score was -0.41 in assay [1]; -0.129 in assay [2]; 0.0797 in assay [3]; 0.844 in [4]; 0.82 in [5]; -0.354 in assay [6]. The composite z-score in assay [8] came out at 1.02; in assay [9], 0.861. The z-score is -0.401 in assay [7] and 1.01 (inactive) in assay [10].
Consider `CC(C)(C)OC(=O)CC[C@@]1(C(=O)N2CCOCC2)N=C(c2ccc(OCCCO)cc2)O[C@@H]1c1ccccc1CN=[N+]=[N-]`, for which the composite z-score was determined as 3.27 in assay [1]; 1.26 in [2]; 0.855 in assay [3]; 0.949 in [4]; 1.4 in assay [5]; 1.76 in [6]. Besides, the composite z-score in assay [8] was -0.271; in [9] it was 0.898. For the same molecule, the z-score is 0.193 in assay [7] and -1.2 (inactive) in [10].
As to `C=CC[C@@]1(C(=O)NCCCOC)N=C(c2ccc(OCCCO)cc2)O[C@@H]1c1ccccc1CN=[N+]=[N-]`, the composite z-score in assay [1] was found to be 2.86; in assay [2], 1.21; in assay [3], 0.117; in [4], 1.01; in assay [5], 1.15; in [6] it was 0.312. Besides, the composite z-score in assay [8] came out at 0.309; in assay [9], 0.719. Also, the z-score in assay [7] is 1.7; in assay [10], 0.645 (inactive).
As for `O=C1O[C@H](c2ccccc2)[C@H](c2ccccc2)N2[C@H]1[C@@H](C(=O)O)[C@]1(C(=O)Nc3ccccc31)[C@H]2c1ccc(OCCO)cc1`, the composite z-score is 1.26 in assay [1]; 0.823 in assay [2]; -0.0003 in assay [3]; 0.438 in [4]; 0.496 in [5]; 0.293 in assay [6]. The values for the composite z-score in assay [8] and in [9] were -0.193 and 0.677, respectively. The figures for the z-score in assay [7] and in assay [10] were 0.209 and -1.01 (inactive), respectively.
As to `CN1C(=O)C2C(C1=O)C1C=C(CCCO)C2C(C2CC2)N1C` (stereo not given), the composite z-score in assay [1] is -0.194; in assay [2] it was -0.404; in [3], 0.813; in assay [4], -1.04; in assay [5], -0.39; in [6], 0.628. Also, the values for the composite z-score in assay [8] and in assay [9] were -0.991 and 0.0425, respectively. Besides, the z-score in [7] was 0.772; in assay [10], -0.224 (inactive).
On to `CCN1C(=O)C2CC(=O)C3C(CN(S(=O)(=O)c4ccc(C)cc4)C3c3ccc(C)cc3)C2C1=O` (stereo not given), for which the composite z-score in assay [1] is 1.98; in assay [2], 1.18; in [3], 1.09; in assay [4], -0.38; in [5], -0.238; in assay [6] it was -0.315. Further, the values for the composite z-score in assay [8] and in [9] were -0.573 and -0.0147, respectively. Moreover, the results for the z-score in assay [7] and in assay [10] were 0.0148 and 0.12 (inactive), respectively.
As for `CCOC(=O)C1=C[C@@H](C(C)(C)C)N(S(=O)(=O)c2ccc(C)cc2)[C@H]1c1ccc(OC)cc1`, the composite z-score was 0.772 in assay [1]; 1.22 in assay [2]; 1.62 in assay [3]; 1.02 in assay [4]; 0.688 in [5]; 0.387 in assay [6]. In addition, the composite z-score was determined as 0.554 in assay [8] and 0.782 in [9]. Moreover, the z-score in assay [7] is 2.61; in assay [10], 1.95 (inactive).
